Source: PubChem (National Center for Advancing Translational Sciences (NCATS))
Pol eta inh: qHTS for Inhibitors of Polymerase Eta | recombinant Pol eta, fluorescent DNA replication assay | Potency, µM (series often up to 114 µM), actives largely listed as inhibitors | 390,000 tested, 1.2% active | AID 588591, 2011
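Fluorescent replication assay: 50 nM final substrate added after a 15 min room-temperature compound preincubation with 10 nM enzyme. Signal taken at 0 min and again at 10 min.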
POLK inh: qHTS for Inhibitors of Polymerase Kappa; Potency, µM (doses to about 107 µM), actives largely listed as inhibitors; purified Pol kappa, fluorescent DNA synthesis assay, 10 min; 400,000 tested, 0.53% active
Target sequence (Q9UBT6 whole entry, looked up): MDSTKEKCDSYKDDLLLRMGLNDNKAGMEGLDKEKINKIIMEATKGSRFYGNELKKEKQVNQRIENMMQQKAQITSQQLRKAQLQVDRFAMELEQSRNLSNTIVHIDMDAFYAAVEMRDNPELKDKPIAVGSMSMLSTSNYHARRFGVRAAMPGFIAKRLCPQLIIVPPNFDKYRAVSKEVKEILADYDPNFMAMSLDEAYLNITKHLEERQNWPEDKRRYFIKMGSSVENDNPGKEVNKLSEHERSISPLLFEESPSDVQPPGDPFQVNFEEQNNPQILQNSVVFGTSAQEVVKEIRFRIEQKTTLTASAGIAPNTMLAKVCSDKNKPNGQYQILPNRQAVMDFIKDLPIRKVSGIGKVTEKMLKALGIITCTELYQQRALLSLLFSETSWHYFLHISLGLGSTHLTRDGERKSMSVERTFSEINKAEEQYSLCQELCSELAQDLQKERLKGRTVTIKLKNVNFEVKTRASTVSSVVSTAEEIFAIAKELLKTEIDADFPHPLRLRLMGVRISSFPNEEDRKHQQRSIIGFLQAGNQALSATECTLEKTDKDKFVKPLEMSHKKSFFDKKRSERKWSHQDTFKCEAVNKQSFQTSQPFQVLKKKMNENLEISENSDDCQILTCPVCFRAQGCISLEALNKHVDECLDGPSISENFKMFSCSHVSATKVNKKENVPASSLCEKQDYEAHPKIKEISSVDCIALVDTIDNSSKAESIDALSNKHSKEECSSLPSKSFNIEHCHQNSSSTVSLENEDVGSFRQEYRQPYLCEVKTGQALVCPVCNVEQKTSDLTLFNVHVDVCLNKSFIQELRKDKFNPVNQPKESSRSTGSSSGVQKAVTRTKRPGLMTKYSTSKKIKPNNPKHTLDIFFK
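First, compounds were pin-transferred onto 10 nM Pol kappa. After 15 min at room temperature, substrate was added to 50 nM final. Fluorescence was then measured kinetically at 0 and 10 min.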
Pol iota inh: qHTS for Inhibitors of Polymerase Iota; DNA polymerase iota (Homo sapiens), Q9UNA4; Pol iota fluorescent replication assay, 10 min; Potency, µM (series often up to 115 µM), hits mostly inhibitors; 390,000 tested, 1% active
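Pol iota at 10 nM preincubated 15 min with compounds at room temperature; reaction started with fluorescent substrate, 50 nM final. Fluorescence read kinetically at 0 and 10 min; buffer-only wells as negative control.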
Pol beta inh: qHTS Assay for Inhibitors of DNA Polymerase Beta; AID 485314, 2010; 340,000 tested, 1.3% active; Pol beta primer extension/strand displacement, fluorescence kinetic; Potency, µM (doses to about 114 µM), hits mostly inhibitors; P06746
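Pol beta (10 nM) was preincubated with compound for 15 min at room temperature. The reaction was then started with 50 nM substrate and read immediately and after a further 10 min at room temperature.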
WRN helicase inh: qHTS for Inhibitors of WRN Helicase; Potency, µM (highest dose often 114 µM), most hits filed as inhibitors; WRN helicase unwinding, fluorescent forked duplex, kinetic; AID 651768, 2012; Bifunctional 3'-5' exonuclease/ATP-dependent helicase WRN (Homo sapiens), Q14191; 360,000 tested, 0.46% active; note: nearly all actives have a fitted effect of over 55% in size
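Fluorescence dequenching readout, ex 525 nm/em 598 nm, kinetic mode: forked duplex DNA (100 nM final) with adjacent fluorophore and quencher unwound by WRN (20 nM final) with 2 mM ATP. Compound preincubation 15 min, room temperature.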
FEN1 inhibitor: qHTS Assay for the Inhibitors of Human Flap endonuclease 1 (FEN1); Potency, µM (titrated, usually from 114 µM), hits mostly inhibitors; P39748; AID 588795, 2011; Recombinant FEN1 flap cleavage, fluorescence, 15 min; 390,000 tested, 0.35% active; note: nearly all actives have a fitted effect of over 65% in size
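Steps: FEN1 (10 nM) dispensed; compound added by pin tool; 15 min at room temperature; substrate added to 50 nM final; reads at 0 min and 15 min; data normalized and fitted (four-parameter Hill).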
Each line names hits and unclear results; the compound was inactive in the other large screens. Shown are actives, neighbours in structure and some others; about 2.4% of the full set was active somewhere. Calls come from the whole dose curve; as a rule, active = well fitted curve in the direction sought with a large enough effect; inconclusive = small, poorly fitted or top-dose-only effect, or another doubt; inactive = no such curve, though single readings can be large; an effect the other way counts as inactive or inconclusive.

O=C(N/N=C/c1cccc([N+](=O)[O-])c1)c1cc(-c2ccccc2)nc2ccccc12	none
COC(=O)c1ccccc1NC(=O)C1CCCN(C(=O)c2cnn(-c3ccc(F)cc3)c2-n2cccc2)C1 (configuration not stated)	none (no result: WRN helicase inh)
COc1ccc2nc(N/C(N)=N/C(=S)Nc3cccc(C)c3)nc(C)c2c1	FEN1 inhibitor inconclusive
COc1ccc(C2C=C(c3ccccc3)Nc3nc(NS(=O)(=O)c4ccc(C)cc4)nn32)cc1 (configuration not stated)	none (no result: WRN helicase inh)
CC(=O)Nc1ccc(NC(=O)c2nc(SCc3ccccc3F)ncc2Cl)cc1	FEN1 inhibitor inconclusive (no result: Pol eta inh, Pol beta inh, WRN helicase inh)
O=c1cc(O)c2c(=O)n(-c3ccccc3)c3ccccc3c2o1	Pol eta inh inconclusive, Pol beta inh 22.4µM
COc1ccccc1C1CC(c2ccc(NS(C)(=O)=O)cc2)=NN1C(=O)c1ccccc1 (configuration not stated)	none
O=C(Nc1nc2ccc(F)cc2s1)c1nc(S(=O)(=O)Cc2ccccc2)ncc1Cl	none (no result: WRN helicase inh)
Cc1cc(=O)[nH]c(-n2[nH]c3c(c2=O)CCCC3)n1	Pol iota inh 14µM
COc1ccc(CNC(=O)Nc2cn(CC(C)C)c(=O)c3ccccc23)c(OC)c1	Pol iota inh 22µM, FEN1 inhibitor inconclusive (no result: WRN helicase inh)
O=C(CCCCCNC(=O)c1ccccc1Br)N=Nc1c(O)[nH]c2ccccc12	Pol iota inh 79.4µM
Cc1cc(C)c2nc(-c3ccccn3)cc(C(=O)NCc3ccco3)c2c1	Pol eta inh inconclusive, POLK inh inconclusive, Pol iota inh inconclusive, Pol beta inh 40µM, WRN helicase inh inconclusive
CC(C)=CCN1CCN(Cc2ccc3nsnc3c2)CC1CCO (configuration not stated)	none
COc1cccc(NC(=O)c2cc(-c3ccc(C)o3)nc3ccccc23)c1	Pol eta inh 79.4µM, POLK inh inconclusive, Pol iota inh inconclusive, Pol beta inh inconclusive
CC(C)(C)n1ncc2c(=O)n(Cc3cc(C(F)(F)F)ccc3Cl)cnc21	none (no result: Pol eta inh, Pol beta inh, WRN helicase inh)
CCCCCCC(=O)N(O)C1CC(=O)N(c2ccc(Cl)cc2)C1=O (configuration not stated)	WRN helicase inh 79µM
C[C@@]12CCC[C@H]1C1CC[C@H]3C[C@H](O)CC[C@]3(C)C1CC2 (some centres not stated)	none (no result: Pol eta inh, Pol iota inh, Pol beta inh, WRN helicase inh, FEN1 inhibitor)
CCCCCCCCCCCCC/C=C/[C@@H](O)[C@H](CO)NCCCCCCCC	none (no result: Pol eta inh, Pol iota inh, Pol beta inh, WRN helicase inh, FEN1 inhibitor)
COc1ccc(-n2c(=O)c(-c3ccc(Cl)cc3)nc3cnc(N(C)C)nc32)cc1	none (no result: Pol eta inh, Pol iota inh, Pol beta inh, WRN helicase inh, FEN1 inhibitor)
O=C(CN(c1ccccc1)S(=O)(=O)c1ccccc1)NCCSCc1ccco1	Pol eta inh inconclusive, POLK inh 79.4µM, Pol iota inh inconclusive, Pol beta inh 56.2µM
CCOC(=O)C1Nc2ccc(C(F)(F)F)cc2C2c3ccccc3CC12 (configuration not stated)	none (no result: Pol beta inh)
COc1ccccc1NS(=O)(=O)c1cc(NC(=O)CNC(=O)c2ccc(C)s2)ccc1Cl	Pol eta inh inconclusive, Pol iota inh 79.4µM, WRN helicase inh 56.2µM, FEN1 inhibitor 44.7µM
O=c1cc(O)c2c(=O)n(C3CCCCC3)c3ccccc3c2o1	Pol eta inh inconclusive, Pol iota inh inconclusive, Pol beta inh 45µM
Cc1ccc(NC(=O)CSc2nnc3[nH]c(=O)cc(-c4ccccc4)n23)cc1Cl	Pol beta inh 39.8µM (no result: WRN helicase inh)
COC(=O)c1ccc(COc2ccccc2/C=C(\C#N)C(=O)NC(C)C)cc1	none
COc1ccc(NC(=O)C2Cc3ccccc3CN2C(=O)c2ccco2)cc1 (configuration not stated)	none
Cc1ccc(NC(=O)CSc2nc(-c3ccco3)nc3cc(=O)[nH]n23)cc1	Pol iota inh inconclusive, Pol beta inh 50.1µM (no result: WRN helicase inh)
Cc1ccc(C(=O)CC(SCC(=O)O)c2ccc([N+](=O)[O-])cc2)cc1 (configuration not stated)	Pol iota inh 10µM
Cn1nc(-c2ccc(Cl)cc2)c2cc(C(=O)NCCCN3CCCC3)sc21	Pol iota inh inconclusive, Pol beta inh 50µM, FEN1 inhibitor 32µM
CC(OC(=O)c1ccc(-n2cnnn2)cc1)C(=O)Nc1ccc(F)c(F)c1F (configuration not stated)	Pol eta inh 56.2µM, POLK inh inconclusive, Pol iota inh 39.8µM (no result: Pol beta inh)
O=[N+]([O-])c1ccc(Nc2nc(NCCN3CCOCC3)nc(Nc3ccc(Cl)cc3)n2)cc1	none (no result: Pol eta inh, Pol beta inh, WRN helicase inh)
